4-MU autofl: compounds fluorescent in 4-MU spectral region. compound autofluorescence, 340/450 nm, 4-MU equivalents; active compounds read high. max dye-equivalent concentration, M. 59,000 tested, 11% active. AID 589; in the data active means max dye-equivalent concentration above about 10 nM; inconclusive means mostly about 1.1 nM to 9.6 nM
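Compounds in 100 mM Tris, pH 8.0, incubated 15 min at room temperature, then fluorescence read at 340 nm excitation/450 nm emission. Signal converted to 4-MU dye-equivalent concentration using an on-plate six-point 4-MU standard curve.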
AID923: qHTS Assay for Allosteric/Competitive Inhibitors of Caspase-1: Spectroscopic Profiling in AFC Spectral Region; AID 923, 2007; compound fluorescence, AFC spectral region (405/520 nm); 75,000 tested, 1.1% active; Potency, µM (titrated, usually from 57.5 µM), inactives show at the highest dose fluorescence increase, hits mostly activators; further: potency means the concentration at half of the fitted maximal effect; 0% is about no effect
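Baseline compound fluorescence (AFC region, 405 nm ex/520 nm em) taken from the intercept of kinetic reads with 50 nM caspase-1 and 5 uM Ac-WEHD-AFC; normalized to an on-plate AFC standard curve; compounds titrated up to 57 uM.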
A350 autofl: compounds fluorescent in Alexa 350 spectral region. Compound autofluorescence, 340/450 nm, Alexa 350 dye-equivalents; active compounds read high. max dye-equivalent concentration, M. 59,000 tested, 11% active; in the data active means max dye-equivalent concentration above about 10 nM; inconclusive means mostly about 1.1 nM to 9.6 nM
CRE-bla Fsk: alters forskolin-stimulated CRE reporter signaling in CHO cells; 71,000 tested, 2.5% active; CHO CRE-bla reporter (cAMP response element driving beta-lactamase), forskolin EC10, beta-lactamase ratio; Potency, µM (series often up to 38.2 µM), for inactives: at the highest dose activity change, negative = inhibition, actives largely listed as activators; active means well fitted activation curve with a large enough effect in the signal ratio, with a control signal flat, not every such curve was filed as active; inconclusive means small, poorly fitted or top-dose-only effect, or effect the other way, or a change in a side signal; the % refers to the signal ratio; further: potency means the concentration at half of the fitted maximal effect; % of control where 0% means no effect
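Using CellSensor CRE-bla CHO cells in Opti-MEM with 0.5% dialyzed FBS, compounds were titrated with EC10 NKH 477 for 3 h at 37 °C. CCF4 ratio (460/530 nm) gave %Activity; AC50 derived.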
HADH2 inh: inhibitors of human HADH2 dehydrogenase; recombinant HADH2, NADH fluorescence, beta-hydroxybutyryl-CoA; AID 886; 73,000 tested, 3.4% active; Potency, µM (top dose mostly 57.1 µM), without a hit: at the highest dose activity change, negative = inhibition, usual class: inhibitors; further: potency means the concentration at half of the fitted maximal effect; on the % scale 0 is the no-effect control and ±100 the full control effect; nearly all actives have a fitted effect of over 60% in size
Target sequence (Q99714 whole entry, looked up, one chain of several): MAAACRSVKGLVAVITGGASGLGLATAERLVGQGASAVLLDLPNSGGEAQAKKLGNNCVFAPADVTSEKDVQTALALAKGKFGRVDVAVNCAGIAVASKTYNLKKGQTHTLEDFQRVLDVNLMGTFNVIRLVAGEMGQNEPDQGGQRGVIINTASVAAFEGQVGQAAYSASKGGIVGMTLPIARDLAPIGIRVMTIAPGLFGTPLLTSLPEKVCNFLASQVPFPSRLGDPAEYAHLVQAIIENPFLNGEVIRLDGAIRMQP
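20 nM HADH2 + cpd, 15 min RT; add 1 mM NAD+/90 uM beta-hydroxybutyryl-CoA; kinetic fluorescence 360/450 nm, 4 min. Tris-HCl pH 9.0, 0.01% Tween-20.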
HSD17B inh: HSD17B dehydrogenase inhibition; AID 893; Potency, µM (highest dose often 57.1 µM), inactives show top-dose activity change, negative = inhibition, actives largely listed as inhibitors; 75,000 tested, 7.6% active; recombinant HSD17B10, NADH fluorescence kinetic;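 further: the protocol describes HADH2 (HSD17B10) and not the HSD17B4 of the title; potency means the concentration at half of the fitted maximal effect; on the % scale 0 is the no-effect control and ±100 the full control effect; nearly all actives have a fitted effect of over 70% in size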
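Enzyme plus compound, 15 min room temperature; substrate mix added (NAD+ 1 mM, beta-hydroxybutyryl-CoA 90 uM final); plates read kinetically for NADH fluorescence. HADH2 was His-tagged, E. coli-derived, 20 nM.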
An asterisk follows results filed as active; [ ] = dose if it differs, or a comment. Hits are enriched below; roughly 14% of the tested compounds scored in any of these assays. Unless noted, the call rests on the fitted dose curve; in most records, active means well fitted curve in the direction sought with a large enough effect; inconclusive means small, poorly fitted or top-dose-only effect, or another doubt; inactive means no such curve, though single readings can be large; an effect the other way counts as inactive or inconclusive.

What do the screens show for `COCCNc1nc(-c2cccc(OC)c2)nc2ccccc12`?
4-MU autofl: inactive; AID923: -2%; A350 autofl: inactive; CRE-bla Fsk: inconclusive; HADH2 inh: -29%; HSD17B inh: -16%

Results for CCn1c(SC/C=C/c2ccccc2)nnc1-c1cnccn1 ?
4-MU autofl: 2e-08M*; AID923: 2%; A350 autofl: 2.8e-08M*; CRE-bla Fsk: inconclusive; HADH2 inh: -8%; HSD17B inh: 4%

How did O=C(Nc1c(C(=O)N2CCOCC2)cnn1-c1ccccc1)c1ccco1 do in these assays?
4-MU autofl: inactive; AID923: 1%; A350 autofl: inactive; CRE-bla Fsk: 0%; HADH2 inh: 7%; HSD17B inh: 14%

What do the screens show for `CCC(=O)Nc1ccc2nc(SCC(=O)N3CCCC3)sc2c1`?
4-MU autofl: 4.1e-07M*; AID923: 18%; A350 autofl: 5.5e-07M*; CRE-bla Fsk: -7%; HADH2 inh: 1%; HSD17B inh: inconclusive

How did Nc1ncc(Br)cc1S(=O)(=O)NCCC(=O)N1CCN(c2ncccn2)CC1 do in these assays?
4-MU autofl: 2e-08M*; AID923: 1%; A350 autofl: 2e-08M*; CRE-bla Fsk: -1%; HADH2 inh: 6%; HSD17B inh: inconclusive

How did CCN(CC)S(=O)(=O)c1ccc(/C(O)=C(\C#N)c2nc3ccccc3n2C)cc1 do in these assays?
4-MU autofl: 7.3e-08M*; AID923: 20%; A350 autofl: 9.5e-08M*; CRE-bla Fsk: 12%; HADH2 inh: 18%; HSD17B inh: -1%

Results for Nc1nnc(-c2ccccc2Cl)s1 ?
4-MU autofl: inactive; AID923: 0%; A350 autofl: inactive; CRE-bla Fsk: -1%; HADH2 inh: inconclusive; HSD17B inh: inconclusive

What do the screens show for `COc1ccc2cc(CN(CC3COCCO3)S(=O)(=O)c3ccccc3)c(=O)[nH]c2c1` (stereo unspecified)?
4-MU autofl: inactive; AID923: -2%; A350 autofl: inactive; CRE-bla Fsk: -5%; HADH2 inh: 128%; HSD17B inh: -63%

Results for Cc1ccc(Cn2ncc3c(N4CCN(Cc5ccc(Cl)cc5)CC4)ncnc32)cc1 ?
4-MU autofl: inactive; A350 autofl: inactive

What do the screens show for `CCOC(=O)c1c(N)sc(C(=O)N2CCCCCC2)c1C`?
AID923: 3%; CRE-bla Fsk: inconclusive; HADH2 inh: -14%; HSD17B inh: -22%

How did COc1ccccc1S(=O)(=O)Cc1ccc(C(=O)NC2CCCCC2)o1 do in these assays?
4-MU autofl: 1.1e-08M*; AID923: -1%; A350 autofl: inconclusive; CRE-bla Fsk: -3%; HADH2 inh: 7%; HSD17B inh: -7%

Results for CN(C)CC[C@@H](C(=O)C(C)(C)C)c1ccccn1 ?
4-MU autofl: inactive; AID923: 2%[11.5 µM]; A350 autofl: inactive; CRE-bla Fsk: -3%[7.6 µM]; HADH2 inh: 4%[11.4 µM]; HSD17B inh: 3%[11.4 µM]

How did COc1ccccc1CC1(C)NC(=O)N(CC(=O)Nc2cc(C)on2)C1=O (stereo unspecified) do in these assays?
4-MU autofl: inconclusive; AID923: 0%; A350 autofl: 1e-08M*; CRE-bla Fsk: -9%; HADH2 inh: 17%; HSD17B inh: -8%

Results for CCCOc1cccc(C2/C(=C(/O)c3ccncc3)C(=O)C(=O)N2CCCN(C)C)c1 (stereo unspecified) ?
4-MU autofl: inactive; AID923: 0%; A350 autofl: inactive; CRE-bla Fsk: 5%; HADH2 inh: -16%; HSD17B inh: 3%

What do the screens show for `N[C@@H](C(=O)O)c1ccc(C(=O)O)cc1`?
AID923: -1%; CRE-bla Fsk: inconclusive; HADH2 inh: 1%; HSD17B inh: 3%

How did Nc1nc2nonc2nc1N1CCCCC1 do in these assays?
4-MU autofl: 4.5e-07M*; AID923: 11%; A350 autofl: 4.6e-07M*; CRE-bla Fsk: -7%; HADH2 inh: 25µM*; HSD17B inh: 32µM*

How did COc1ccc(C(=O)Cn2nnc(-c3ccccc3NC(=O)c3ccco3)n2)cc1 do in these assays?
4-MU autofl: inconclusive; AID923: 1%; A350 autofl: inconclusive; CRE-bla Fsk: 19%; HADH2 inh: inconclusive; HSD17B inh: 32µM*

How did CCOC(=O)c1sc(NC(=O)c2ccc(Br)o2)cc1C do in these assays?
4-MU autofl: 1.7e-08M*; AID923: 0%; A350 autofl: 2.3e-08M*; CRE-bla Fsk: -2%; HADH2 inh: 8%; HSD17B inh: inconclusive

Results for Cc1noc(C)c1C(=O)N1CCC2(CCN(Cc3ccc(C#N)cc3)CC2)CC1 ?
4-MU autofl: inactive; AID923: 5%; A350 autofl: inactive; CRE-bla Fsk: 1%; HADH2 inh: 0%; HSD17B inh: 7%

What do the screens show for `O=C(/C=C/c1ccccc1)N1CCCC1CO` (stereo unspecified)?
AID923: 1%[11.5 µM]; HADH2 inh: 2%[11.4 µM]; HSD17B inh: 2%[11.4 µM]

How did CC(C)=CCC/C(C)=C/COc1c2ccoc2cc2oc(=O)ccc12 do in these assays?
4-MU autofl: 1.3e-08M*; A350 autofl: 1.4e-08M*; CRE-bla Fsk: inconclusive; HADH2 inh: -18%

What do the screens show for `CC1CCc2c(sc(N)c2C(N)=O)C1` (stereo unspecified)?
AID923: 1%; CRE-bla Fsk: -2%; HADH2 inh: 16µM*; HSD17B inh: -8%

Results for Cc1ccc2nc(-c3cccc(NC(=O)c4ccc5c(c4)OCCO5)c3)oc2c1 ?
4-MU autofl: inactive; AID923: -2%; A350 autofl: inactive; CRE-bla Fsk: inconclusive; HADH2 inh: inconclusive; HSD17B inh: 25µM*

What do the screens show for `CCn1c(SC(=O)NC2CCCCC2)nnc1-c1cccs1`?
4-MU autofl: inactive; AID923: 0%; A350 autofl: inconclusive; CRE-bla Fsk: 4%; HADH2 inh: inconclusive; HSD17B inh: 25µM*

How did CCCCC(=O)Nc1cccc(NC(=O)c2ccc(Br)o2)c1 do in these assays?
4-MU autofl: inactive; AID923: 0%; A350 autofl: inactive; CRE-bla Fsk: -10%; HADH2 inh: -3%; HSD17B inh: -23%

What do the screens show for `CCNC(=O)[C@@H]1O[C@@H](n2cnc3c(NCc4ccccc4)ncnc32)[C@@H](O)[C@H]1O`?
4-MU autofl: inconclusive; A350 autofl: inconclusive; CRE-bla Fsk: 1%; HADH2 inh: 15%

What do the screens show for `COc1ccc(-c2cc(C(=O)OCC(=O)N3CCCC3)c3ccccc3n2)cc1`?
4-MU autofl: 1.1e-07M*; AID923: 19%; A350 autofl: 9e-08M*; CRE-bla Fsk: inconclusive; HADH2 inh: 19%

How did Cc1ccc2oc(=O)c3cc(C(=O)NCc4ccco4)sc3c2c1 do in these assays?
AID923: 4%; CRE-bla Fsk: inconclusive; HADH2 inh: 2%; HSD17B inh: 25µM*

How did Cc1ccccc1N1C(=O)c2cc(S(N)(=O)=O)c(Cl)cc2N[C@H]1C do in these assays?
4-MU autofl: 1.7e-07M*; AID923: 1%[25.7 µM]; A350 autofl: 1.5e-07M*; CRE-bla Fsk: -2%[17.1 µM]; HADH2 inh: -14%[25.6 µM]; HSD17B inh: 16µM*
